What all share (details): primary human HUVEC with PBMC; actives raise or lower the signal
Read-out in test [1]: Interleukin-1 alpha (IL1a), IL1A (gene 3552)
Nature of the test: BSK_LPS_IL1a: BioMAP Diversity Plus: LPS Assay for Interleukin-1 alpha (IL1a) Biomarker Activity (AID 2283080). In outline:
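Human umbilical vein endothelial cells co-cultured with peripheral blood mononuclear cells were LPS-stimulated and exposed to test chemicals for 24 h. IL-1 alpha was quantified by ELISA, with bidirectional curve fitting against DMSO as the negative control and baseline.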

Read-out in test [2]: Monocyte Chemoattractant Protein-1 (MCP1), CCL2 (gene 6347)
Description: BSK_LPS_MCP1: BioMAP Diversity Plus: LPS Assay for Monocyte Chemoattractant Protein-1 (MCP1) Biomarker Activity (AID 2283081).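 On AC50: secreted MCP-1 protein quantified by ELISA in culture supernatant.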 Put shortly:
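HUVEC plus PBMC co-culture (human primary cells, LPS system) exposed to test chemical for 24 h; MCP-1 measured by ELISA. Bidirectional curve fitting against DMSO baseline; parallel SRB total-protein staining flags overt cytotoxicity.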

The nature of test [3]: BSK_LPS_PGE2: BioMAP Diversity Plus: LPS Assay for Prostaglandin E2 (PGE2) Biomarker Activity (AID 2283082).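 On AC50: secreted prostaglandin E2 measured by ELISA in LPS-stimulated co-culture.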 In outline:
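Compounds were added to the LPS co-culture of endothelium and PBMC, and PGE2 was measured by ELISA after 24 h. Responses in either direction were fitted with DMSO as baseline.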

Read-out in test [4]: Macrophage colony-stimulating factor (MCSF), CSF1 (gene 1435)
Description: BSK_LPS_MCSF: BioMAP Diversity Plus: LPS Assay for Macrophage colony-stimulating factor (MCSF) Biomarker Activity (AID 2283083). Put shortly:
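Human umbilical vein endothelial cells co-cultured with peripheral blood mononuclear cells were exposed to compound for 24 h. M-CSF levels were measured by ELISA, and bidirectional curve fitting used DMSO as the negative control and baseline.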

Read-out in test [5]: Tissue Factor, F3 (gene 2152)
Nature of the test: BSK_LPS_TissueFactor: BioMAP Diversity Plus: LPS Assay for Tissue Factor Biomarker Activity (AID 2283084). In outline:
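Human umbilical vein endothelial cells co-cultured with peripheral blood mononuclear cells were dosed and stimulated with LPS. Cell-surface CD142 was quantified by ELISA at 24 h. Activity was fitted bidirectionally against DMSO baseline.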

Read-out in test [6]: Tumor necrosis factor (Homo sapiens) (UniProt P01375)
Nature of the test: BSK_LPS_TNFa: BioMAP Diversity Plus: LPS Assay for Tumour Necrosis Factor alpha (TNFa) Biomarker Activity (AID 2283085).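 On AC50: TNFa protein level quantified by ELISA in the co-culture.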 Put shortly:
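Cells (umbilical vein endothelium plus peripheral blood mononuclear cells) were dosed with chemical, incubated 24 h, then TNFa was quantified by ELISA; values derive from bidirectional fitting with DMSO as baseline.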

Read-out in test [7]: Vascular cell adhesion molecule 1 (VCAM1), VCAM1 (gene 7412)
Nature of the test: BSK_LPS_VCAM1: BioMAP Diversity Plus: LPS Assay for Vascular cell adhesion molecule 1 (VCAM1) Biomarker Activity (AID 2283086). Put shortly:
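Cells are dosed in an LPS-stimulated endothelial/mononuclear co-culture and, after 24 h, VCAM-1 is quantified by ELISA. Activity in either direction is fitted relative to the DMSO negative control.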

Read-out in the next test: CD40, CD40 (gene 958)
Nature of the test: BSK_SAg_CD40: BioMAP Diversity Plus: SAg Assay for CD40 Biomarker Activity (AID 2283088). In outline: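 Human umbilical vein endothelial cells co-cultured with PBMC; CD40 levels measured by ELISA with fluorescence read-out 24 h after chemical dosing. Gain or loss of signal fitted bidirectionally against DMSO baseline.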

Read-out in the next test: CD69, CD69 (gene 969)
Description: BSK_SAg_CD69: BioMAP Diversity Plus: SAg Assay for CD69 Biomarker Activity (AID 2283089).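 On AC50: cell surface CD69 protein quantified by ELISA with fluorescence detection.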 Put shortly:
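Values derive from bidirectional fitting relative to DMSO vehicle. Cells: umbilical vein endothelium plus peripheral blood mononuclear cells, treated 24 h before fluorescent ELISA for CD69.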

Read-out in another test: CD38, CD38 (gene 952)
Description: BSK_SAg_CD38: BioMAP Diversity Plus: SAg Assay for CD38 Biomarker Activity (AID 2283087). In outline: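 CD38 quantified by ELISA (fluorescence) in a superantigen-activated endothelial cell–PBMC co-culture at 24 h post-dose. Activity fitted in both directions relative to DMSO; parallel SRB and Alamar Blue cytotoxicity read-outs.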

Calls of active or inactive are those of the source. How the source made its calls: active means hit-call score of the fitted dose curve at least 0.9, where 1 is the maximum; inactive means score below 0.9.

Chain of Tumor necrosis factor (Homo sapiens) (P01375 whole entry, looked up): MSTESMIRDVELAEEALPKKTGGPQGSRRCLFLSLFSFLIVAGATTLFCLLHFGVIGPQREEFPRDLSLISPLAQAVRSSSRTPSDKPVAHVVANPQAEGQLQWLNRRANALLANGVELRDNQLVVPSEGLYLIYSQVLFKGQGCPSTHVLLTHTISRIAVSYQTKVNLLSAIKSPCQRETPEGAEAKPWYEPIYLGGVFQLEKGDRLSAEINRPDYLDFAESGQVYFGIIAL

As to `CON=C(C(=O)OC)c1ccccc1CON=C(C)c1cccc(C(F)(F)F)c1`, the result in [1], in test [5] and in test [7] was inactive. In addition, the AC50 in test [2] is 2.93 µM (active); in test [3], 1.14 µM (active); in test [4], 5.49 µM (active); in test [6] it was 5.02 µM (active); with CD40, CD40 (gene 958), 5.02 µM (active).

As for `CCCSP(=O)(OCC)SCCC`, the outcome in test [1], in test [2], in [3], in [4], in [5] and in test [6] was inactive. The outcome in [7] is “inactive”; in the test with CD40, CD40 (gene 958), “inactive”; in the test with CD69, CD69 (gene 969), “inactive”.

Take `CNC(=O)Oc1cccc2c1OC(C)(C)O2`: the outcome in [1] was “inactive”; in test [2], “inactive”; in test [3] it was “inactive”; in test [5], “inactive”; with CD40, CD40 (gene 958) it was “inactive”; with CD69, CD69 (gene 969), “inactive”. Moreover, the half-maximal activity concentration (AC50) in test [4] was 20 µM (active); in [6], 32.9 µM (active); in test [7], 20 µM (active).

Regarding `CCNc1nc(Cl)nc(NC(C)(C)C#N)n1`, the outcome in [1], in test [2], in test [3], in [4], in test [5] and in test [7] was inactive. Also, the outcome in the test with CD40, CD40 (gene 958) is “inactive”; in the test with CD69, CD69 (gene 969), “inactive”. The AC50 in test [6] was 3.97 µM (active).

For `CN(C)NC(=O)CCC(=O)O`, the result in test [1], in [2], in test [3], in test [4], in test [5] and in test [6] was inactive. For the same compound, the outcome is “inactive” in [7]; “inactive” with CD40, CD40 (gene 958); “inactive” with CD69, CD69 (gene 969).

Regarding `CCOP(=S)(Oc1cnc(C(C)(C)C)nc1)OC(C)C` (stereo not given), the half-maximal activity concentration (AC50) in [1] is 36.7 µM (active); in test [2], 32.2 µM (active); in test [3], 31.8 µM (active); in test [4], 32.6 µM (active); in test [5], 33.1 µM (active); in [6] it was 36.5 µM (active). Moreover, the AC50 in test [7] is 32.5 µM (active); in the test with CD40, CD40 (gene 958), 30.8 µM (active); with CD69, CD69 (gene 969) it was 30 µM (active).

Turning to `CC(C)=CC1C(C(=O)OCN2C(=O)C3=C(CCCC3)C2=O)C1(C)C` (stereo not given), the result in test [1] and in [5] was inactive. The AC50 in [2] is 9.93 µM (active); in test [3], 4.14 µM (active); in test [4] it was 34.3 µM (active); in test [6], 31.7 µM (active); in test [7], 28.5 µM (active); in the test with CD40, CD40 (gene 958), 20.5 µM (active). Also, the concentration at half-maximal activity (AC50) with CD69, CD69 (gene 969) was 20 µM (active).

In the case of `C#CC(C)(C)NC(=O)c1cc(Cl)cc(Cl)c1`, the outcome in test [1], in test [2], in test [3], in test [4], in test [5] and in test [6] was inactive. In addition, the outcome in test [7] is “inactive”; in the test with CD40, CD40 (gene 958) it was “inactive”; with CD69, CD69 (gene 969), “inactive”.

`C[Si](Cn1cncn1)(c1ccc(F)cc1)c1ccc(F)cc1`: the outcome in test [1] was “inactive”; in test [2], “inactive”; in test [5] it was “inactive”; in test [6], “inactive”; in test [7], “inactive”; with CD69, CD69 (gene 969), “inactive”. In addition, the half-maximal activity concentration (AC50) is 1.62 µM (active) in test [3]; 14.7 µM (active) in test [4]; 27 µM (active) with CD40, CD40 (gene 958).

For the compound `C=C(C)[C@H]1Cc2c(ccc3c2O[C@@H]2COc4cc(OC)c(OC)cc4[C@@H]2C3=O)O1`, the AC50 in [2] is 26.8 µM (active); in test [3], 0.702 µM (active); in test [4] it was 13.4 µM (active); in test [5] it was 8.75 µM (active); in test [7] it was 5.99 µM (active); with CD38, CD38 (gene 952), 5.59 µM (active). Besides, the half-maximal activity concentration (AC50) was 7.75 µM (active) with CD40, CD40 (gene 958) and 3.97 µM (active) with CD69, CD69 (gene 969). The result in [6] was inactive.

Consider `CCOP(=S)(OCC)Oc1cc(C)nc(C(C)C)n1`, for which the outcome in test [1], in test [2], in test [3], in [4], in [5] and in test [7] was inactive. The outcome is “inactive” with CD40, CD40 (gene 958) and “inactive” in the test with CD69, CD69 (gene 969). Also, the AC50 in test [6] was 20 µM (active).

Turning to `CC(C)[C@H](C(=O)O[C@H](C#N)c1cccc(Oc2ccccc2)c1)c1ccc(Cl)cc1`, the outcome in test [1], in test [2], in test [4], in test [5], in test [6] and in test [7] was inactive. Moreover, the outcome is “inactive” with CD40, CD40 (gene 958) and “inactive” with CD69, CD69 (gene 969).

Regarding `COP(=O)(OC)OC(Br)C(Cl)(Cl)Br` (stereo not given), the AC50 in test [1] is 32.3 µM (active); in test [2], 36.5 µM (active); in test [4] it was 28.5 µM (active); in test [5], 15.2 µM (active); in test [6] it was 28.9 µM (active); in test [7], 26.4 µM (active). Also, the AC50 was 30.2 µM (active) with CD40, CD40 (gene 958) and 30.1 µM (active) in the test with CD69, CD69 (gene 969). Besides, the outcome in test [3] was inactive.

Consider `COP(=O)(OC)SCn1c(=O)oc2cc(Cl)cnc21`, for which the result in test [1], in test [2] and in test [5] was inactive. Moreover, the AC50 is 2.01 µM (active) in test [3]; 18.3 µM (active) in [4]; 0.148 µM (active) in test [6]; 4.34 µM (active) in [7]; 20 µM (active) in the test with CD40, CD40 (gene 958); 20 µM (active) with CD69, CD69 (gene 969).

On to `CCOC(=O)CC(SP(=O)(OC)OC)C(=O)OCC` (stereo not given), for which the outcome in [1], in test [2], in test [4], in [5], in [6] and in [7] was inactive. Besides, the outcome is “inactive” with CD40, CD40 (gene 958) and “inactive” with CD69, CD69 (gene 969). Besides, the AC50 in test [3] was 0.323 µM (active).

Regarding `CCCCN(CC)c1c([N+](=O)[O-])cc(C(F)(F)F)cc1[N+](=O)[O-]`, the outcome was “inactive” in [1]; “inactive” in [2]; “inactive” in test [3]; “inactive” in test [5]; “inactive” in test [6]; “inactive” in the test with CD69, CD69 (gene 969). Further, the AC50 is 18.2 µM (active) in [4]; 26.5 µM (active) in test [7]; 29.1 µM (active) with CD40, CD40 (gene 958).

In the case of `O=c1ccc(=O)[nH][nH]1`, the result in test [1], in test [2], in test [3], in test [4], in [5] and in [6] was inactive. The outcome is “inactive” in test [7]; “inactive” with CD40, CD40 (gene 958); “inactive” in the test with CD69, CD69 (gene 969).

Regarding `CCCOCC(=Nc1ccc(Cl)cc1C(F)(F)F)n1ccnc1`, the AC50 was 31.8 µM (active) in [1]; 33.3 µM (active) in [2]; 20.9 µM (active) in test [4]; 29.2 µM (active) in test [5]; 31.3 µM (active) in [6]; 29 µM (active) in test [7]. In addition, the AC50 with CD40, CD40 (gene 958) was 18.1 µM (active); in the test with CD69, CD69 (gene 969) it was 18.9 µM (active). In addition, the result in test [3] was inactive.

The values are drawn from PubChem BioAssay (EPA / NIEHS).
